# EBV LMP1 NFkB: Epstein-Barr LMP1 NF-kappaB reporter inhibition; LMP1-induced NF-kappaB luciferase reporter cells, luminescence; inhibition, % at 12.5 µM; 350,000 compounds, 0.69% hits; AID 504558; in the data active means inhibition above about 41%
# MITF TRPM1 inh: MITF TRPM1 promoter inhibition in SK-MEL-5 cells | 330,000 compounds, 0.83% hits | SK-MEL-5 TRPM1 promoter luciferase, 24 h | inhibition, % at 12.5 µM;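 active means mean inhibition across replicates of 60% or more, whatever share of single replicates reaches that level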
# Shn3 inh set2: reduces Shn3 3'UTR luciferase signal in osteoblasts. inhibition, % at 12.5 µM. Clone20 osteoblast Shn3 3'UTR firefly luciferase, 24 h. 360,000 compounds, 0.52% hits. AID 588674;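 active means mean inhibition of at least 75% with every replicate also reaching 75%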
# 697 NFkB inh: lowers PMA/ionomycin-induced NF-kB signal in 697 B cells | inhibition, % at 4 µM | AID 435022 | 697 B-cell NF-kB luciferase reporter, 16 h | 330,000 compounds, 0.33% hits; in the data active means inhibition above about 35%
# Gli-Sufu antag: antagonists of Gli-Sufu signaling | inhibition, % at 5 µM | Sufu-KO-LIGHT fibroblasts, Gli luciferase reporter luminescence | AID 588413 | 340,000 compounds, 0.74% hits;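 active means inhibition above about 55%, limit read from the data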
# Jurkat NFkB inh: inhibitors of the PMA/ionomycin-induced NF-kB reporter in Jurkat cells; 330,000 compounds, 0.53% hits; inhibition, % at 4 µM; PMA/ionomycin-induced NF-kB luciferase reporter, luminescence; in the data active means inhibition above about 50%
# Numbers stand for hits; - = inactive; ? = inconclusive; . = not tested or not shown. An excerpt weighted towards active compounds, which were near 2.3% of everything screened.
SMILES,EBV LMP1 NFkB,MITF TRPM1 inh,Shn3 inh set2,697 NFkB inh,Gli-Sufu antag,Jurkat NFkB inh
O=C(NCc1ccco1)c1cccc2c1C(=O)c1ccc(/C=C/c3ccccc3)cc1S2(=O)=O,-,-,-,-,-,-
CNC(=O)c1[nH]cnc1C(=O)N[C@@H](CCCCNC(=O)OC(C)(C)C)C(=O)OC(C)(C)C,43.7,-,-,-,-,-
O=C(COc1ccc(Br)cc1CNC1CCCC1)Nc1ccccc1,-,-,-,-,-,-
C(C#CCCCCCCCCC[n+]1ccccc1)#CCCCCCCCCC[n+]1ccccc1,-,100.7,?,.,87.2,.
Cc1c(Cl)c([N+](=O)[O-])nn1CCCC(=O)Nc1sc2c(c1C(N)=O)CCC(C)C2 (configuration not stated),-,-,-,-,-,-
CCOC(=O)c1cnc(-n2nc(C)cc2C)nc1NC,-,-,-,-,-,-
COc1ccc(C(CCN2CCCC2)c2c(OC)cc(OC)c3c(-c4ccccc4)cc(=O)oc23)cc1 (configuration not stated),-,67,-,-,-,-
CCc1nc2c(OCc3ccc(F)cc3)cccn2c1N(C)C(=O)c1ccncc1,.,.,-,.,.,.
Cc1ccc(NC(=O)Cn2nc(C)c3ccccc3c2=O)cc1F,44,-,-,-,-,-
O=C(CSc1nccc(=O)[nH]1)Nc1cc(C(F)(F)F)ccc1N1CCOCC1,-,-,-,-,-,-
CCOC(=O)C1(C)CCN1C(=O)c1ccc(C#N)cc1 (configuration not stated),.,.,-,.,.,.
CC(=O)c1ccc(NC(=O)c2noc3c2CCC3)cc1,65.1,-,-,-,-,-
Cn1c(SCc2ccccc2)nccc1=O,-,-,-,.,-,.
COc1cccc(-c2nn(-c3ccc(C)cc3)cc2C(=O)N(C)CC(=O)Nc2cccc(F)c2)c1,-,-,-,-,-,-
COc1ccc(N2C(=O)c3ccc(C(=O)Nc4cc(OC)ccc4OC)cc3C2=O)cc1,-,-,-,-,.,-
O=c1c(Cl)c2oc3ccccc3nc-2c2ccccc12,-,63,-,-,-,-
CCOC(=O)c1cnc(-n2nc(C)cc2C)nc1Nc1ccc(O)cc1,55.9,71.2,-,-,-,-
CN1CCN(CCNC(=O)c2ccc3nc(-c4ccc(F)cc4)c(-c4ccc(F)cc4)nc3c2)CC1,-,89.4,-,-,-,-
CN(C)c1ccc(C=c2c3ccccc3n3c2cc(-c2ccc(Cl)cc2)[n+]3C)cc1,-,97.0,?,.,83.2,.
CCN1C(=NCC2CC2)N[C@@H](c2cccc(C(F)(F)F)c2)C(C(=O)OC)=C1C,-,-,-,-,96,-
Nc1c(C(=O)OCC2CCCO2)c2nc3ccccc3nc2n1-c1ccc2c(c1)OCCO2 (configuration not stated),.,.,.,-,-,-
N#CCc1cccnc1Sc1ccc(Cl)cc1,-,-,-,-,-,-
CC(=O)OCC(=O)C1(O)CCC2C3CC(F)C4=CC(=O)CCC4(C)C3C(=O)CC21C (configuration not stated),-,-,-,.,-,.
Cc1cc(=O)oc2c(C)c(OCC(=O)N(C)C)ccc12,42,-,-,-,-,-
CN1CCN(c2ccc(NC(=S)NC(=O)c3cccc4ccccc34)cc2)CC1,-,64,-,-,-,-
SMILES,EBV LMP1 NFkB,MITF TRPM1 inh,Shn3 inh set2,697 NFkB inh,Gli-Sufu antag,Jurkat NFkB inh
CC(=NNC(=S)N1CC2CCC(CC2)C1)c1ccncn1,-,77.5,88.4,.,85.4,.
CCN(CCCCCCN)c1ccc2c(=O)[nH][nH]c(=O)c2c1,-,-,-,-,-,-
COC(=O)C1=C(C)N(Cc2ccccc2)C(=NCc2cccc(Cl)c2)N[C@H]1c1cccc(F)c1,-,95,-,-,-,-
COc1ncnc2c1NC(=O)CS2,82,-,-,-,-,-
O=C(C=Cc1ccco1)c1ccc2ccccc2c1,-,-,95,.,-,.
CN(C)CC(CCC(CN(C)C)C(=O)c1ccccc1)C(=O)c1ccccc1 (configuration not stated),84,97,98,.,-,.
CN(C)c1ccc(C=c2c3cc([N+](=O)[O-])ccc3n3c2cc(-c2ccccc2)[n+]3C)cc1,-,94.9,86.5,.,80.7,.
CSC(=S)NN=C(C)c1cccc(C)n1,-,74.2,92.7,.,91.8,.
O=C(Nc1nc(-c2ccccn2)cs1)c1ccc(F)c(S(=O)(=O)N2CCOCC2)c1,-,66.9,93.8,-,-,-
CCN(CC)c1ccc2c(Cl)c(Br)c(=O)oc2c1,-,-,98,-,-,-
COc1ccc(C(=O)Nc2cc([N+](=O)[O-])ccc2N2CCN(C)CC2)cc1,-,-,-,-,-,-
O=C(CCN1C(=O)/C(=C\c2cccs2)SC1=S)NC1=NCCS1,-,-,-,-,-,-
C=C(C)c1cccc(C(C)(C)NC(=O)N2CCN(c3ccccc3)CC2)c1,-,-,-,-,-,-
O=C(N/N=C/c1cc([N+](=O)[O-])ccc1O)c1ccc(COc2ccc3c(c2)CCC3)o1,-,-,88,-,-,-
CCOc1ccc2oc(C(=O)O)c(C)c2c1,-,-,-,-,-,-
O=C(/C=C/[C@H]1O[C@@H](n2cnc3c(NC(=O)c4ccccc4)ncnc32)[C@H](O)[C@@H]1O)NCc1ccco1,.,.,-,.,.,.
CC(C)C[C@H](NC(=O)c1nc[nH]c1C(=O)N[C@@H](CCCCNC(=O)OC(C)(C)C)C(=O)OC(C)(C)C)C(=O)OC(C)(C)C,-,-,-,-,-,-
O=C(NCc1nnc(SCC(=O)N2CCCC2)o1)c1ccccc1,-,-,-,-,-,-
Cc1ccc2nc(C)c3c(c2c1)OC(C(C)(Cl)Br)C3 (configuration not stated),-,-,-,-,-,-
C#CCOCCOCCOCCNc1nc(N2CCN(C(=O)CCCCCCCCCCNC(=O)[C@H](CO)n3cc(CCCSC)nn3)CC2)nc(N2CCN(C(=O)CCCCCCCCCCNC(=O)[C@H](CCCN=C(N)N)n3cc(C[C@@H](C)CC)nn3)CC2)n1,-,88.6,-,-,-,-
CC(=NNC(=S)N1CCCCC1)c1ccccn1,57.0,.,?,.,.,.
COc1ccc(CC2(CO)CCN(C(=O)NCc3ccccc3)CC2)cc1,-,-,-,-,-,-
O=C(Nc1nc2ccc(S(=O)(=O)N3CCCCC3)cc2s1)C1CCCO1 (configuration not stated),-,-,-,-,-,-
O=C(Nc1cccc(-c2cnc3ccccc3n2)c1)c1ccccc1,-,-,-,-,-,-
Cc1nc(C)c(C(=O)Nc2ncc([N+](=O)[O-])s2)o1,49.3,-,-,-,-,-
SMILES,EBV LMP1 NFkB,MITF TRPM1 inh,Shn3 inh set2,697 NFkB inh,Gli-Sufu antag,Jurkat NFkB inh
CC(C)c1ccc(NC(=O)C2CCCN(S(=O)(=O)c3ccc4c(c3)C(C)(C)C(=O)N4C)C2)cc1 (configuration not stated),-,.,-,-,-,-
CCC(CC)NC(=O)COC(=O)c1ccc(OCC(=O)Nc2ccccc2OC)c(OC)c1,-,-,-,-,-,-
Cc1ccc(NC(=O)c2ccco2)cc1C,-,-,-,-,-,-
Cc1cc(Nc2cccc([N+](=O)[O-])c2)n2c(nc3ccccc32)c1C#N,49.5,76.3,?,-,-,-
COCCCn1c(=O)c2ccccc2n(CC(=O)NC2CCCC2)c1=O,-,-,-,-,-,-
O=C(/C=C\c1ccccc1)NCC(=O)N/N=C/c1ccc(O)cc1O,-,67.3,-,-,-,-

# From PubChem BioAssay
